High-throughput results deposited in PubChem BioAssay by National Center for Advancing Translational Sciences (NCATS).
NS1 function inh – inhibitors of influenza NS1 protein function; AID 2326; 270,000 tested, 0.4% active; Potency, µM (doses to about 46.1 µM), without a hit: top-dose activity, positive = more growth; calls by dose curve; also: potency is read from the fitted curve at half-maximal effect; actives are rising curves; nearly all actives have a fitted effect of over 50% in size
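S. cerevisiae expressing influenza A NS1, grown in glucose, washed, then diluted 1:100 into pH 6.0 -URA galactose medium with 23 nl compound. Growth recovery read as OD600; NS1-free strain serves as control.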
Cycloheximide cs – counter-screen hit for Shiga toxin inhibitors, cycloheximide | AID 2314 | 300,000 tested, 12% active | cell reporter, cycloheximide protein synthesis inhibition counterscreen | max response, %; in the data active = max response mostly above about 13%, no sharp cut-off; inactive = mostly below about 14%; also: read at 38.3 µM for the half of the compounds with a filed dose; 0% is about no effect
Pf growth 96h – P. falciparum growth inhibition at 96 hours. Potency, µM (top dose mostly 28.7 µM), for the others: top-dose activity change, negative = inhibition, hits mostly inhibitors. 320,000 tested, 6.9% active. AID 504834. P. falciparum luciferase reporter growth, 96 h; also: potency is read from the fitted curve at half-maximal effect; % is scaled to controls: 0 for no effect and ±100 for the full control effect
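Parasite growth measured via integrated firefly luciferase reporter in P. falciparum. Infected erythrocytes at 2% hematocrit, 0.05% parasitemia final were treated 96 hours at 37 C under 5% CO2, and luminescence was read.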
FBPA Giardia inh – blocks Giardia fructose-bisphosphate aldolase activity; A8B2U2; purified Giardia FBPA; Potency, µM (titrated, usually from 59.6 µM), inactives show at the highest dose activity, negative = inhibition, usual class: inhibitors; 290,000 tested, 0.71% active; AID 2451; also: potency is read from the fitted curve at half-maximal effect; % is scaled to controls: 0 for no effect and ±100 for the full control effect; nearly all actives have a fitted effect of over 55% in size
Target sequence (A8B2U2 whole entry, looked up): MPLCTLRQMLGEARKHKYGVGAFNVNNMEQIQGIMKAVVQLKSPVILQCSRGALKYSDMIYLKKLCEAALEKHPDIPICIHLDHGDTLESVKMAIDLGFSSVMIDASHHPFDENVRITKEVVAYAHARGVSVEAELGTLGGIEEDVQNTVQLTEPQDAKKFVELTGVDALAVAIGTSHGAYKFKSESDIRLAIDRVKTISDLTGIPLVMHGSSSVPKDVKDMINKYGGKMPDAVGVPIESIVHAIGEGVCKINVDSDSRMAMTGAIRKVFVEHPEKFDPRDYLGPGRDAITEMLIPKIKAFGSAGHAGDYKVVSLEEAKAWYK
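40 nM FBPA preincubated 10 min at RT with compound (up to 57.5 uM final), then substrate plus GAPDH/TPI/NAD/arsenate coupling and diaphorase/resazurin added. Fluorescence read after 20 min at RT, 525/598 nm.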
Shiga inhibitor – blocks Shiga toxin action in Vero cells | Vero cells, Shiga toxin protein synthesis inhibition reporter | inhibition, % at 38.7 µM | 290,000 tested, 9.2% active | AID 2315; in the data active = inhibition mostly above about 28%, no sharp cut-off; inactive = mostly below about 43%; also: 0% is about no effect
Pf growth 48h – P. falciparum growth inhibition at 48 hours (one generation). P. falciparum luciferase growth in erythrocytes, 48 h. Potency, µM (highest dose often 28.7 µM), for the others: at the top dose activity change, negative = inhibition, usual class: inhibitors. 310,000 tested, 5.9% active. AID 504832; also: potency is read from the fitted curve at half-maximal effect; % is scaled to controls: 0 for no effect and ±100 for the full control effect
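First compound was added to culture medium, then infected red cells at 0.1% parasitemia and 2% hematocrit (final). After incubation at 37 C under 5% CO2, luciferase detection reagent was dispensed and light output recorded.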
Numbers without * were called inactive; i = inactive; ? = inconclusive; . = not tested or not shown; + = active, no number. An excerpt weighted towards active compounds, which were near 21% of everything screened. Unless noted, calls follow the shape of the dose curve; as a rule, active = well fitted curve in the direction sought with a large enough effect; inconclusive = small, poorly fitted or top-dose-only effect, or another doubt; inactive = no such curve, though single readings can be large; an effect the other way counts as inactive or inconclusive.

SMILES	NS1 function inh	Cycloheximide cs	Pf growth 96h	FBPA Giardia inh	Shiga inhibitor	Pf growth 48h
O=C(NCCc1ccccc1)c1ccc2c(c1)OCO2	-7%	-1	?	-5%	-3	-17%
CCOc1ccc(CNCc2c(C(=O)O)n(Cc3ccccc3C)c3cc(OC)ccc23)cc1OC	.	-3	.	.	4	.
Cc1ccc(NC(=O)N2CCC(c3nc4c(nnn4Cc4cccc(Cl)c4)c(=O)[nH]3)CC2)cc1	18%	1	0.029µM*	0%	1	13µM*
CCOC(=O)C1=C(CN2CCC(C)CC2)NC(=O)NC1c1ccc(Cl)cc1 (stereo not drawn)	-1%	-4	.	2%	-12	?
COc1cc(/C=N/N2CCOCC2)ccc1OCc1ccccc1	-9%	16*	-2%	0%	36	0%
CCOc1ccc(CCNC(=O)Cn2ncn3nc(-c4ccc(OC)cc4)cc3c2=O)cc1	5%	6	55%	6%	12	53%
COc1ccc(CCNc2cc(C)nc3c(-c4ccccc4OC)cnn23)cc1OC	-6%	11	?	-12%	-10	13µM*
O=c1[nH]c(CN(CCc2ccccc2)S(=O)(=O)c2ccc(Cl)cc2)nc2ccccc12	4%	21*	68%	-3%	+	68%
Cc1ccc2nc(-c3cccnc3SCC(=O)N3c4ccccc4CC3C)[nH]c2c1 (stereo not drawn)	25%	31*	?	0%	136*	?
Cc1ccc(Cl)c2c(N=Nc3ccccc3)c(O)[nH]c12	5%	18*	-27%	11%	66*	148%
O=C(CN(Cc1ccco1)C(=O)CNS(=O)(=O)c1ccc(F)cc1)NCc1ccco1	5%	-3	?	.	-7	12%
NC(=O)CSc1nnc2sc3ccccc3n12	7%	-2	3%	1%	-38	-1%
O=C(Nc1cccc(O)c1)c1ccc(S(=O)(=O)N2CCCCCC2)cc1	10%	18*	?	8%	52*	?
CCOC(=O)Cc1nc2ccccc2[nH]1	9%	-1	12µM*	0%	17	6%
Cc1ccc(NC(=S)N=Nc2c(O)[nH]c3ccccc23)cc1	.	22*	1.9µM*	6%	53*	5.2µM*
CCN(c1ccccc1)S(=O)(=O)c1ccc(OC)c(NC(=O)C2CC(=O)N(Cc3ccccc3)C2)c1 (stereo not drawn)	-67%	-2	13µM*	0%	-5	6.6µM*
CC1=C(/C=C/c2ccccc2)CCN(C)C1	16%	33*	?	0%	47	?
O=C(Nc1cccc(S(=O)(=O)N2CCCCC2)c1)c1ccc2ncsc2c1	4%	86*	-4%	-12%	89*	12%
O=C(CCl)Nc1ccccc1Sc1ccccc1	-8%	-2	9.3µM*	-11%	-8	.
Cc1cc(C)n(-c2ccc(C(=O)Nc3cccc(S(=O)(=O)N4CCCC4)c3)cc2)n1	.	-1	10µM*	-4%	-13	-32%
CC[C@H](C)[C@H](NC(=O)[C@H](Cc1ccc(O)cc1)NC(=O)[C@H](Cc1cnc[nH]1)NC(=O)[C@H](CCCNC(=N)N)NC(=O)[C@H](CC(C)C)NC(=O)[C@H](C)NC(=O)[C@H](CO)NC(=O)[C@H](Cc1ccc(O)cc1)NC(=O)[C@H](Cc1ccc(O)cc1)NC(=O)[C@H](CCCNC(=N)N)NC(=O)[C@H](C)NC(=O)[C@H](CC(C)C)NC(=O)[C@H](CC(=O)O)NC(=O)[C@H](CCC(=O)O)NC(=O)[C@H](C)NC(=O)[C@@H]1CCCN1C(=O)[C@H](C)NC(=O)[C@H](CC(=O)O)NC(=O)[C@H](CCC(=O)O)NC(=O)CNC(=O)[C@@H]1CCCN1C(=O)[C@H](CC(N)=O)NC(=O)[C@H](CC(=O)O)NC(=O)[C@@H]1CCCN1C(=O)[C@H](CCCCN)NC(=O)[C@@H](N)CO)C(=O)N[C@@H](CC(N)=O)C(=O)N[C@@H](CC(C)C)C(=O)N[C@H](C(=O)N[C@H](C(=O)N[C@@H](CCCNC(=N)N)C(=O)N[C@@H](CCC(N)=O)C(=O)N[C@@H](CCCNC(=N)N)C(=O)N[C@@H](Cc1ccc(O)cc1)C(N)=O)[C@@H](C)O)[C@@H](C)CC	.	-6	.	2%	10	.
CCOC(=O)Cc1csc(NC(=O)c2ccc3c(c2)OCO3)n1	-16%	15*	?	-1%	40*	15%
Clc1cccc(N/N=C/c2ccncc2)c1	-23%	31*	-20%	-4%	20	2.6µM*
Cc1nn(C)cc1/C=C/C(=O)c1cccs1	-29%	48*	70%	3%	58*	206%
NC(=O)C1CCCN(Cc2c(C(=O)N3CCc4ccccc4C3)nc3ccc(Cl)cn23)C1 (stereo not drawn)	2%	-1	?	14%	-1	?
SMILES	NS1 function inh	Cycloheximide cs	Pf growth 96h	FBPA Giardia inh	Shiga inhibitor	Pf growth 48h
COc1ccc2c(c1)-c1ccccc1S(=O)(=O)N2C(C)=O	-86%	-3	12µM*	7%	-17	-12%
O=C(NCCCCc1ccccc1)C1CC(c2cccc(F)c2)=NO1 (stereo not drawn)	-41%	-3	76%	0%	5	33%
Cc1cc(=O)[nH]n(CCO)c1=O	0%	0	50%	2%	6	38%
N#CC1=C2N=C(N)c3c(sc4c3CCCCC4)N2C2=C(C(=O)CCC2)C1c1ccccc1 (stereo not drawn)	?	36	4.7µM*	3%	65	2.9µM*
O=C(Cn1cc2c(n1)CCCC2)NCc1ccccn1	-3%	-1	34%	-1%	2	4%
O=C(COc1ccc(Cl)cc1[N+](=O)[O-])N/N=C/c1cccs1	.	31	-2%	-3%	49	16%
CC(=O)c1ccc(N2CCN(CC(=O)N(CC(C)C)c3c(N)n(CC(C)C)c(=O)[nH]c3=O)CC2)cc1	.	12*	-18%	4%	-9	-18%
CCc1ccccc1NC(=O)/C(C#N)=C/c1ccc(Sc2ccccc2)o1	3%	-1	?	-5%	9	?
S=c1nc2ccccc2c2nc(-c3ccccc3Cl)[nH]n12	7%	12	1.7µM*	-5%	29	1.5µM*
c1ccc(CSC2=NNC(c3ccccn3)S2)cc1 (stereo not drawn)	13%	33*	?	2%	32	2.1µM*
COc1cccc(-c2nc3ccccc3s2)c1	-10%	38*	i	-3%	74*	.
COc1ccccc1C(=O)NC(CCSC)C(=O)NCc1ccccn1 (stereo not drawn)	.	.	11%	.	.	19%
CCCCOc1ccc(C(=O)N/C(=C\c2cccc([N+](=O)[O-])c2)C(=O)OCCC)cc1	4%	11	1.7µM*	-1%	60	?
[O-]/[N+](=C/c1ccccc1)c1ccccc1	.	.	?	.	.	46%
Nc1ccccc1C(=O)NCc1ccc(F)cc1	12%	4	37%	-2%	-7	21%
N=c1n(CCN2CCOCC2)c2ccccc2n1CC(O)COc1ccccc1 (stereo not drawn)	-13%	-5	19%	2%	-21	-14%
CCOC(=O)C1(Cc2cccc(Cl)c2)CCCN(C(=O)C2CC2)C1 (stereo not drawn)	-10%	14*	-11%	-2%	5	-4%
CC(N)COC(=O)C(CCCCN)NC(=O)Cc1c(-c2ccc3ccccc3c2)[nH]c2c1ccc1ccccc12 (stereo not drawn)	.	-6	.	1%	15	.
Cc1cc(C)c(NC(=O)Cn2c(=O)n(Cc3ccco3)c(=O)c3ccccc32)c(C)c1	1%	1	6%	12%	1	13µM*
COc1ccccc1OCc1ccc(C(=O)NN)cc1	?	-2	-34%	-1%	-14	.
